Laboratory results as given in PubChem BioAssay (NCATS).
Records with an inconclusive call do not appear. Activity calls are given as the source filed them. The call rests on the fitted dose curve; in most records, active means well fitted inhibition curve with a large enough effect; inconclusive means small, poorly fitted or top-dose-only effect; inactive means flat fitted curve, though single readings scatter.

Legend:
Test in all cases: qHTS profiling for inhibitors of Plasmodium falciparum proliferation (AID 504749); further: nearly all actives have a fitted effect of over 60% in size
Details in all cases: P. falciparum in erythrocytes, SYBR Green DNA, 72 h; series mostly up to 28.7 µM
7G8 = test system: 7G8
Summary of the method: (§1)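 SYBR Green fluorescence (ex 485 nm, em 535 nm) reports parasite DNA after 72 h compound exposure of infected red cells at 0.3% parasitemia, 2.5% hematocrit; signal normalized to 0.29 uM artemisinin and vehicle wells.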

CP185 = test system: CP185
Summary of the method: as §1

CP192 = test system: CP192
Summary of the method: as §1

CP201 = test system: CP201
Summary of the method: as §1

CP238 = test system: CP238
Summary of the method: as §1

CP247 = test system: CP247
Summary of the method: as §1

CP262 = test system: CP262
Summary of the method: as §1

CP265 = test system: CP265
Summary of the method: as §1

CP266 = test system: CP266
Summary of the method: as §1

CP268 = test system: CP268
Summary of the method: as §1

CP286 = test system: CP286
Summary of the method: as §1

CP305 = test system: CP305
Summary of the method: as §1

CP335 = test system: CP335
Summary of the method: as §1

DIV30 = test system: DIV30
Summary of the method: as §1

ECU = test system: ECU
Summary of the method: as §1

GB4 = test system: GB4
Summary of the method: as §1

P94_40 = test system: P94_40
Summary of the method: as §1

PC26 = test system: PC26
Summary of the method: as §1

TAB109 = test system: TAB109
Summary of the method: as §1

TAB113 = test system: TAB113
Summary of the method: as §1

Measured: Potency
Potency means the concentration at half of the fitted maximal effect.

C[C@@H](Cc1ccc(O)cc1)NC[C@@H](O)c1cc(O)cc(O)c1
inactive: all assays above

C[C@@H]1O[C@@H](O[C@H]2C[C@@H](O)[C@@]3(CO)[C@H]4[C@H](O)C[C@]5(C)[C@@H](C6=CC(=O)OC6)CC[C@]5(O)[C@H]4CC[C@@]3(O)C2)[C@@H](O)[C@H](O)[C@H]1O
not listed: PC26
inactive: all other assays above

O=C1C[C@@H]2OCC=C3CN4CC[C@]56c7ccccc7N1[C@@H]5[C@@H]2[C@H]3C[C@H]46 (tested in a mixture with another compound)
inactive: PC26

C=C[C@@H]1CN2CC[C@H]1C[C@H]2[C@H](O)c1ccnc2ccccc12
active: 7G8 158 nM | CP185 1260 nM | CP192 953 nM | CP201 1510 nM | CP238 1410 nM | CP247 2240 nM | CP262 379 nM | CP265 891 nM | CP266 1510 nM | CP268 1200 nM | CP286 794 nM | CP305 757 nM | CP335 757 nM | DIV30 757 nM | ECU 199 nM | GB4 169 nM | P94_40 398 nM | PC26 426 nM | TAB109 178 nM | TAB113 501 nM
